The campaign covered roughly 330,000 compounds. About 10,000 (3%) were called active.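 Rule for the calls: active = inhibition of at least 50% at 8 µM in the primary screen; inactive = the rest.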 This excerpt belongs to a sample that is enriched for actives.
Target: Protein Mdm4 (Homo sapiens) + E3 ubiquitin-protein ligase Mdm2 (Homo sapiens) (UniProt O15151+Q00987)
Test: disruptors of Mdm2/MdmX RING complex – cell-based, luminescence, split luciferase, SaOS-2, uHTS, primary screen (AID 485346)
Settings: SaOS-2 split-luciferase Mdm2/MdmX complementation, at 8 µM, hits give high values

Protein Mdm4 (Homo sapiens) + E3 ubiquitin-protein ligase Mdm2 (Homo sapiens), sequence (O15151 whole entry, looked up): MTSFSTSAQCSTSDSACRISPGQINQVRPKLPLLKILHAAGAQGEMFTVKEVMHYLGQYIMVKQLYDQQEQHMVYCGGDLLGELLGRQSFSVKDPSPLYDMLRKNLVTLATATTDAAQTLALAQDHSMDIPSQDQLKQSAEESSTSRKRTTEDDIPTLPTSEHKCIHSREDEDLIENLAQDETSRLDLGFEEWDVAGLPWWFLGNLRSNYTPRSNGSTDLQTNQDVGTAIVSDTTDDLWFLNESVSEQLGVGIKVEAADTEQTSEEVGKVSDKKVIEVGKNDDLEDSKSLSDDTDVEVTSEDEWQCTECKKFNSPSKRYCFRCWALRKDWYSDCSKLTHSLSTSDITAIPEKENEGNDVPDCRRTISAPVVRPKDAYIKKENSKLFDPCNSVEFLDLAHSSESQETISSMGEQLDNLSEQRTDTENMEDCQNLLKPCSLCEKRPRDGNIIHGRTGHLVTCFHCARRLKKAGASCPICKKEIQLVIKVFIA
Protein Mdm4 (Homo sapiens) + E3 ubiquitin-protein ligase Mdm2 (Homo sapiens), sequence (Q00987 whole entry, looked up): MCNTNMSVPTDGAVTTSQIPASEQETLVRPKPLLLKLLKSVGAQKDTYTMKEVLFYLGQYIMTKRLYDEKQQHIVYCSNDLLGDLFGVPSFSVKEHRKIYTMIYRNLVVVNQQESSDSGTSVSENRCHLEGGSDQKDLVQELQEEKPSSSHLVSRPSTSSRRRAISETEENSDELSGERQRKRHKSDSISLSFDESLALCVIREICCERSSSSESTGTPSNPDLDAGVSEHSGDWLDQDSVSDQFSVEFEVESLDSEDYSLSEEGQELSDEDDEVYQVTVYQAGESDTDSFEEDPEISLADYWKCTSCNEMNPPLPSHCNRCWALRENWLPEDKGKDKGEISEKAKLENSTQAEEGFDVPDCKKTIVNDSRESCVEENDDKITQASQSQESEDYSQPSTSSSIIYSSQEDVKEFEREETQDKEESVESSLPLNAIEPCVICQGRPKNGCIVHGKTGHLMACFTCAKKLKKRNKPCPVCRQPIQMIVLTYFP

| Compound | inhibition |
| --- | --- |
| N#Cc1c(N)nc2c(c1N)CC(C(F)(F)F)O2 (stereo not given) | 9.73% (inactive) |
| Cc1cc(C)nc(SCC(=O)c2ccc(Cl)cc2)n1 | 9.88% (inactive) |
| COc1cccc(-c2cccc(NC(=O)C3CCN(C4CCC4)CC3)c2)c1 | -1.08% (inactive) |
| Cc1ccc(C(=O)O)cc1NC(=O)c1ccc(Cn2nc(C)c(Cl)c2C)o1 | 2.65% (inactive) |
| Cc1ccc2[nH]c(=O)c(CN(CCCN(C)C)C(=O)Nc3cccc(Cl)c3)cc2c1 | 66.9% (active) |
| COc1ccc(/C=C/c2noc(-c3ccccc3OC(C)=O)n2)cc1 | -61.9% (inactive) |
| Fc1ccccc1/C=C1\CCCC2=C1Nc1ncnn1C2c1ccccc1F (stereo not given) | 98.8% (active) |
| CC(C)Oc1ccc(C(=O)NCC(=O)Nc2ccc3c(c2)CCC3)cc1 | -15.9% (inactive) |
| CC(C)(C)OC(=O)C[C@@H]1C/C=C\C[C@@H](CC(=O)N[C@H](CO)Cc2ccccc2)C(=O)NC[C@@H](c2ccccc2)OC1=O | 13.2% (inactive) |
| O=C(O)c1ccccc1CSc1nc2ccccc2s1 | -21.2% (inactive) |
| CCOc1ccc(C2c3[nH]c4ccccc4c3CCN2Cc2cn(CC)nc2C)cc1 (stereo not given) | 12.1% (inactive) |
| Cc1ccc(C)c(OCCC(=O)OCC(=O)NC(=O)NCc2ccccc2)c1 | 6.63% (inactive) |
| Cc1ccc(C)c(N2CCN(C(=O)CCCCCn3c(=S)[nH]c4ccc(N5CCOCC5)cc4c3=O)CC2)c1 | 85.6% (active) |
| Nc1ccc(C(=O)N2CCN(S(=O)(=O)c3ccc(Cl)cc3)CC2)cc1[N+](=O)[O-] | 18.3% (inactive) |
| CC(C)c1nccn1S(=O)(=O)c1cc([N+](=O)[O-])ccc1Cl | 25.4% (inactive) |
| O=C(Nc1cccnc1)c1ccc(Cl)c([N+](=O)[O-])c1 | -11.2% (inactive) |
| Brc1ccc(CN2CC[C@H]3C=CCc4cccc(c43)C2)cc1 | 3.41% (inactive) |
| Cc1noc(C)c1C(=O)OCC(=O)N1CCN(S(=O)(=O)c2ccc3ccccc3c2)CC1 | -6.59% (inactive) |
| NC(=O)c1c(NC(=O)CSc2nnc(-c3ccco3)n2N)sc2c1CCCC2 | 22.2% (inactive) |
| O=C1NC(c2ccccc2)Oc2ccccc21 (stereo not given) | 12.9% (inactive) |
| CCOC(=O)c1ccc2c(c1)nc(C)n2CC | -24.3% (inactive) |
| Cc1cccc(-c2oc3ccc(-c4ccc5c(c4)OCO5)cc3c2C#Cc2cncn2C)c1 | 62.2% (active) |
| CCCSc1ccc([C@H]2N[C@@](Cc3ccccc3)(C(=O)OC)[C@H]3C(=O)N(C)C(=O)[C@@H]23)cc1 | 42.6% (inactive) |

| Compound | inhibition |
| --- | --- |
| CCNC(=O)c1c(O)c2cccc3c2n(c1=O)CC3 | 80.5% (active) |
| COc1ccc(NC(=O)CS(=O)(=O)c2ccccc2)cc1 | -16.7% (inactive) |
| Cc1nnc(SC(C(=O)Nc2cc(Cl)cc(Cl)c2)c2ccccc2)[nH]c1=O (stereo not given) | -11% (inactive) |
| C=CCn1c(SCC(=O)NC)nnc1C12CC3CC(CC(C3)C1)C2 | 10.2% (inactive) |
| CCN(CC)S(=O)(=O)c1ccc(NC(=O)c2cccnc2Cl)c(NC(=O)c2cccnc2Cl)c1 | 94.7% (active) |
| Cc1ccc(S(=O)(=O)N2CCCCC2)cc1NC(=O)CCNC(=O)c1ccccc1 | -6.37% (inactive) |
| CC1O[C@@H](OC2C(O)C(C)O[C@H](OC(=O)[C@]34CCC(C)(C)C[C@H]3C3=CCC5[C@@]6(C)CC(O)C(O[C@@H]7OC(CO)C(O)[C@@H](O)[C@@H]7O)[C@@](C)(C(=O)O)C6CC[C@@]5(C)[C@]3(CO)CC4)C2O[C@H]2OC(C)[C@@H](O[C@@H]3OCC(O[C@@H]4OC(CO)C(O)[C@H](O)C4O)[C@@H](O)[C@@H]3O)[C@H](O)C2O)C(O)C(O)C1O (stereo not given in full) | -20.6% (inactive) |
| Cc1ccc(CN2CCC(N3CCC(C(=O)NCC4CCCO4)CC3)CC2)o1 (stereo not given) | 1.75% (inactive) |
| CCc1ccc2c(c1)C1(NN=C(c3ccccc3)S1)C(=O)N2 (stereo not given) | 73% (active) |
| Cc1ccc(NC(=O)c2cc3ccccc3o2)cc1 | -218% (inactive) |
| O=C(CSc1nnc(CNC(=O)c2ccc(F)cc2)o1)Nc1ccc2c(c1)OCO2 | 5.86% (inactive) |
| Cc1ccc(C)c(C(=O)N2CCC(n3nccc3NC(=O)C3CC3)CC2)c1 | 13.7% (inactive) |
| CCN1C(=O)/C(=C\N2CCN(c3cccc(Cl)c3)CC2)SC1=S | 64.2% (active) |
| CCn1c(O)c(N=NC(=O)c2cccc(S(=O)(=O)N3CCCCC3)c2)c2ccccc21 | 51% (active) |
| Cc1cc(O)c(C(=O)/C=C/c2c(F)c(F)c(F)c(F)c2F)c(=O)o1 | 8.23% (inactive) |
| Cc1cc(C(=O)CSc2nc(N)cc(=O)[nH]2)c(C)n1Cc1ccco1 | 22.2% (inactive) |
| Cc1cccc(NC(=O)c2cccnc2Cl)n1 | 2.81% (inactive) |
| Cc1cc(C)cc(NC(=O)C(c2ccccc2)N2CCN(CC(=O)N3CCCC3)CC2)c1 (stereo not given) | 24% (inactive) |
| O=C1NC(c2cc3c(cc2Cl)OCO3)Oc2ccccc21 (stereo not given) | 2.99% (inactive) |
| COc1ccc(N2CCN(C(=O)CN3C(=O)COc4ccccc43)CC2)cc1 | -8.57% (inactive) |
| COC(=O)Cc1[nH]n(-c2nc3ccccc3s2)c(=O)c1C(C)=Nc1ccc(OC)cc1 | 77.3% (active) |
| COc1ccc(-c2cn[nH]c2-c2ccc(OC)cc2)cc1 | 63.5% (active) |
| CC1C(=O)NC(=O)C1c1ccccc1 (stereo not given) | 10.9% (inactive) |

| Compound | inhibition |
| --- | --- |
| Cc1cc(C)n2nc(C(=O)Nc3cccc(S(=O)(=O)N4CCOCC4)c3)nc2n1 | 7.78% (inactive) |
| Cc1cccc(-n2c(C)cc(/C=N\NC(=O)c3cccs3)c2C)c1 | 67.2% (active) |
| C=CCSc1nsc(NC(=O)Nc2cccc(C(C)=O)c2)n1 | 94.3% (active) |
| CN(C)CCCSc1ccccc1NC(=O)/C=C/c1ccccc1 | -28.9% (inactive) |
| Cc1ccc(C(=O)/C=C/c2c(C)nn(-c3ccccc3)c2Cl)cc1 | 7.37% (inactive) |
| COc1ccc(CNC(=O)c2nnn(CC(=O)Nc3cc(C)cc(C)c3)c2N)cc1 | 48.3% (inactive) |
| CCC(c1nnnn1Cc1ccco1)N(CCc1ccccc1)Cc1cc2cccc(C)c2[nH]c1=O (stereo not given) | 12.5% (inactive) |
| COc1ccc(-c2nn(C)c(=O)c3ccccc23)cc1CNC(=O)C1CCCCC1 | 13% (inactive) |
| CC(C)(C)N1C(=O)[C@H]2[C@@H](c3ccc(Br)cc3)N3C(=O)N(c4cccc(Cl)c4)C(=O)[C@@]3(C)[C@H]2C1=O | 10.7% (inactive) |
| COC(=O)Cn1c(=NC(=O)c2cc(OC)c(OC)c(OC)c2)sc2cc(OC)ccc21 | 34.7% (inactive) |
| O=C(CCc1nc2ccccc2c(=O)[nH]1)OCC(=O)c1cccc(Cl)c1 | 30.6% (inactive) |
| CN1CCN(c2ccc(S(=O)(=O)N3CCCCC3)cc2NC(=O)Cc2ccccc2F)CC1 | 9.14% (inactive) |
| O=C(NNC(=O)c1cc(-c2ccccc2Cl)nc2ccccc12)c1csc(N2CCOCC2)n1 | -34.1% (inactive) |
| CCn1c(/C=C/c2ccc([N+](=O)[O-])o2)nc2ccccc2c1=O | 46.9% (inactive) |
| Cc1ccc(-n2nc(C)c(/C=N/NC(=O)c3cccs3)c2Cl)cc1 | 3.87% (inactive) |
| COc1ccc(-c2c(C(C)=O)c(C)nc3sc4c(=O)n(-c5ccc(C)cc5)nnc4c23)cc1 | 16.5% (inactive) |
| COc1cc(OC)c2ccc(=O)oc2c1C(CCN1CCN(c2ccccc2)CC1)c1ccc2c(c1)OCO2 (stereo not given) | 42.4% (inactive) |
| COc1ccc(N(C)C(=O)CCS(=O)(=O)c2cccc3nsnc23)cc1 | -8.48% (inactive) |
| O=C(O)CCCN1C(=O)c2ccccc2Sc2ncccc21 | -8.61% (inactive) |
| COc1ccc(C2C(C(C)=O)=C(O)C(=O)N2CCc2c[nH]c3ccccc23)cc1 (stereo not given) | -16.3% (inactive) |
| O=C(CCCN1C(=O)/C(=C/c2ccco2)SC1=S)Nc1ccccc1 | 68.6% (active) |
| COc1ccc(N(C(=O)c2ccc(C)cc2)S(=O)(=O)c2cccs2)cc1 | 17.4% (inactive) |
| CC(=O)c1cc(NC(=O)c2ccccc2)c(=O)oc1/C=C/N(C)C | -7.04% (inactive) |

| Compound | inhibition |
| --- | --- |
| CCc1cc2cc(OC)ccc2nc1SCC(=O)Nc1cc(OC)c(OC)cc1C(=O)O | 17% (inactive) |
| Cc1c(C(=O)NCC(c2ccco2)N2CCCC2)oc2ccc(Cl)cc12 (stereo not given) | 21% (inactive) |
| CCOC(=O)/C=c1\s/c(=C\c2ccccc2OC)c(=O)n1CC(=O)N1CCOCC1 | 11.5% (inactive) |
| Cc1ccc(-c2cn3cc(C)ccc3n2)cc1 | 89.4% (active) |
| N/C(=N\OC(=O)c1ccc2c(c1)OCO2)c1ccc(Br)cc1 | 84.4% (active) |
| CC(=O)Oc1ccc(-c2nc3c(C)cccc3c(=O)o2)cc1 | 15.5% (inactive) |
| O=c1[nH]c(/C=C/c2cccc(Br)c2)nc2ccccc12 | 48.2% (inactive) |
| O=C1NC(Nc2nc3ccccc3s2)(C(F)(F)F)C(=O)N1C1CCCCC1 (stereo not given) | 66.2% (active) |
| CC(C)(C)OC(=O)C1=C(CO)CS[C@@H]2[C@H](NC(=O)Cc3ccccc3)C(=O)N12 | 1.66% (inactive) |
| NC(=O)COc1ccccc1C(=O)NC12CC3CC(CC(C3)C1)C2 | 3.86% (inactive) |
| CCCCN(CCCC)CC(O)Cn1c2ccccc2c(=O)c2ccccc21 (stereo not given) | 18.6% (inactive) |
| COC(=O)Cn1nc(-c2ccccc2)c2cc(Cl)ccc21 | 10.1% (inactive) |
| Cc1ccc(CNC(=O)c2ccc(CS(=O)Cc3cccc(Cl)c3)o2)cc1 (stereo not given) | -2.29% (inactive) |
| O=C(Nc1cccc(-c2cccc(Cl)c2)c1)C1CCN(C2CCC2)CC1 | 63% (active) |
| Cc1cc(C(=O)N/N=C/c2ccccn2)c2ccccc2n1 | -15.6% (inactive) |
| COC(=O)c1ccc(NC(=O)c2ccccc2NS(=O)(=O)c2ccccc2)cc1 | 36.9% (inactive) |
| COc1cc(Cl)cc(C2NC(=O)NC(C)=C2C(=O)NCc2ccccc2)c1O (stereo not given) | -8.24% (inactive) |
| C#CCSc1nnc(-c2sc3ccccc3c2Cl)o1 | -91.8% (inactive) |
| CCOC(=O)NC(=O)C(=CNc1cccc(OC)c1)C(=O)NC(=O)OCC | 9.28% (inactive) |
| O=C(Nc1ccc(N2CCN(C(=O)C3CC3)CC2)cc1)c1cccs1 | -10.3% (inactive) |
| O=C(NC(=S)Nc1ccc(Cl)cc1Cl)C1CC1 | -39.2% (inactive) |
